Most compounds without a hit are left out; they make up all but 12% or so of the library.
FMDV inh: antivirals against foot and mouth disease virus; FMDV antiviral cell-based qHTS; Potency, µM (highest dose often 57.9 µM), for inactives: top-dose activity change, negative = inhibition, most hits filed as inhibitors; 410,000 tested, 1.2% active; calls by dose curve; tested in HEK293T cells; note: read-out not given here; potency is the fitted concentration of half-maximal effect; % is set by controls: 0 for no effect and ±100 for the full control effect; nearly all actives have a fitted effect of over 45% in size
CHX counter: affects cycloheximide protein synthesis inhibition readout, counter-screen; cell reporter, cycloheximide protein synthesis inhibition counterscreen; max response, %; 300,000 tested, 12% active; in the data active = max response mostly above about 13%, no sharp cut-off; inactive = mostly below about 14%; note: read at 38.3 µM for the half of the compounds with a filed dose; 0% is about no effect
Sm TGR block: blocks Schistosoma mansoni thioredoxin glutathione reductase. 360,000 tested, 3% active. purified TGR, DTNB reduction, TNB absorbance 405 nm. Potency, µM (top dose mostly 114 µM), without a hit: at the highest dose activity change, negative = inhibition, usual class: inhibitors. Q962Y6; active = well fitted inhibition curve with a large enough effect; inconclusive = small, poorly fitted or top-dose-only effect; inactive = no such curve, though single readings can be large or run the other way; note: potency is the fitted concentration of half-maximal effect; % is set by controls: 0 for no effect and ±100 for the full control effect; nearly all actives have a fitted effect of over 60% in size
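TGR 20 nM + NADPH 100 uM (dispensed conc.), cpd preinc 15 min RT; start with NADPH (500 uM addition) then DTNB (15 mM addition). Kinetic TNB absorbance, 405 nm filter. Four-parameter Hill fit across titration.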
Shiga inhibitor: inhibitors of Shiga toxin in Vero cells; Vero cells, Shiga toxin protein synthesis inhibition reporter; inhibition, % at 38.7 µM; 290,000 tested, 9.2% active; AID 2315; in the data active = inhibition mostly above about 28%, no sharp cut-off; inactive = mostly below about 43%; note: 0% is about no effect
The depositor's hits bear a star; ? = inconclusive; nt = not tested or not shown; ! = not confirmed by another sample; [ ] = remark or other dose.

SMILES	FMDV inh	CHX counter	Sm TGR block	Shiga inhibitor
CCOc1ccc(CCNC(=O)c2nc(-c3cccc(F)c3)n3c2CCCCC3)cc1OCC	-17%	nt	5%	nt
Nn1c(SCC(=O)Nc2nc3ccccc3s2)nncc1=O	-20%	23*	-8%	40
CC1C(=O)Nc2ccc(S(=O)(=O)N3CCCCC3)cc2NC1=O (centres undefined)	-3%	nt	-6%	nt
CCN(CC)CCNC(=O)c1cc2c(=O)n(C)c3cc(Cl)ccc3c2s1	1%	nt	-9%	nt
CCOc1ccc(-c2cc(C(=O)NN=C3CCN(C)CC3)[nH]n2)cc1	2%	25*	-5%	60*
C/C(=N/Nc1nc(C)c(C)s1)c1cccc([N+](=O)[O-])c1	47%	30*	?	30*
Oc1ccc(-c2c(C3=CCCCC3)sc3ccccc23)cc1	-16%	-3	79µM*	-8
O=C1CCCC(=O)N1c1ccc(O)cc1	-2%	-2	0%[57.1 µM]	-12
Cc1ccc2[nH]c3c(=O)n(CC(=O)N4CCCC(C)C4)ncc3c2c1 (centres undefined)	-21%	nt	1%	nt
O=C(NN=C(Cc1ccccc1)Cc1ccccc1)c1ccncc1	-9%	8.0*	14%	21
COc1ccc(C2=Nn3c(nnc3-c3ccc(OC)c(OC)c3)SC2)cc1OC	nt	5	nt	-5
C=CCN1CC[C@]23c4c5ccc(O)c4O[C@H]2C(=O)CC[C@@]3(O)[C@H]1C5	-20%	1	45µM*!	-9
COc1ccc(OC)c(C2CC(=O)N3CN(c4ccccc4F)CSC3=C2C#N)c1 (centres undefined)	-2%	7	16µM*	39
CC(=O)N1c2ccc(S(=O)(=O)NCCc3cccc(C)c3)cc2CC1C (centres undefined)	0%	nt	-4%	nt
c1ccc(CSc2nnnn2-c2cccc3ccccc23)nc1	0%	-2	1%	10
Cc1ccc(/C=C/C(=O)c2ccccc(=O)c2O)cc1C	?	51*	32µM*	77*
CN1CCN(c2oc(/C=C/c3ccc(F)cc3)nc2C#N)CC1	-12%	nt	-1%	nt
O=C(O)c1ccc(N/N=C/c2cccc(F)c2)cc1	-38%	81*	-16%	69*
Cc1ccnc(SCc2nc3ccccc3s2)n1	34%	32*	-10%	62*
CC(=O)NC(Cc1cc(C)ccc1C)C(=O)N1CCN(C(=O)Nc2ccc(C(C)=O)cc2)CC1 (centres undefined)	19%	17*	-5%	14
CC(C)c1ccc(N=c2c([N+](=O)[O-])nn(-c3ccc4c(c3)OCCO4)n2O)cc1	nt	14*	13µM*	17
Cc1ccnc(NC(=S)NC(=O)c2ccco2)c1	63%	40*	38%	96*
COc1ccc(-c2cn3cc(C(F)(F)F)cc(Cl)c3n2)cc1	61%	56*	1%	80*
O=C(N/N=C/C(Br)=C\c1ccccc1)c1ccco1	1%	46*	?	47*
CC(=O)N1CCc2cc(N=NC3=C(O)CC(C)(C)CC3=O)ccc21	24%	27*	-2%	46*
SMILES	FMDV inh	CHX counter	Sm TGR block	Shiga inhibitor
c1ccc(-n2cnc3cc(NCc4ccccn4)ccc32)cc1	nt	59*	4%	82*
CCc1ccc(NC(=O)c2sc3nc(C)c(Cl)c(C)c3c2NC(=O)c2ccccc2OC)cc1	-7%	nt	-8%	nt
O=C1CC(c2ccc(OCCCCCOc3ccc(C4CC(=O)NC4=O)cc3)cc2)C(=O)N1 (centres undefined)	28µM*	-2	-14%	-21
COC(=O)c1ccccc1NC(=O)Cc1nc(-c2ccccc2)sc1-c1ccc(C)cc1	4%	33*	-8%	35*
Cc1ccnc(NS(=O)(=O)c2cc(-c3cc(C)no3)ccc2C(C)C)c1	56%	17*	-14%	28*
Cc1ccc(CC(=O)N2CCN(c3ccccc3F)CC2)cc1	39%	13*	nt	56
O=C(CNCc1ccccc1Cl)Nc1ccc(C(=O)N2CCCCC2)cc1	-13%	3	-13%	-5
O=C(Nc1ccc(Br)cc1)C1CCN(S(=O)(=O)c2cccc3nsnc23)CC1	-6%	nt	-6%	nt
O=C(Nc1cccc(NC(=S)NC(=O)c2cccs2)c1)c1ccccc1	1%	-2	-14%	17
OCc1ccccc1OCCOc1ccc(Cl)c2cccnc12	3%	27*	-4%	58
COc1cccc(N2CC(NC(=O)C(c3ccccc3)c3ccccc3)CC2=O)c1 (centres undefined)	-21%	nt	2%	nt
CCN(C(=O)NCc1noc2ccccc12)c1cc(C)ccc1C	-13%	nt	1%	nt
Nc1c(C(=O)Nc2ccccc2)sc2nc3c(c(-c4ccco4)c12)CCC3	?	19*	1%	48*
CCOC(=O)c1c(S(=O)(=O)N2CCC(C(=O)N3CCN(c4cc(C)ccc4C)CC3)CC2)c(C)n(C)c1C	0%	nt	-6%	nt
COC(=O)[C@]1(C)CC[C@@]2(C)CC[C@@]3(C)C4=CCc5c(cc(O)c(O)c5C)[C@]4(C)CC[C@@]3(C)C2C1 (some centres undefined)	20µM*	nt	nt	nt
COC(=O)c1ccc2c(c1)NC1=C(C(=O)CC(C)(C)C1)C(c1ccncc1)N2 (centres undefined)	61%	42*	1%	84*
O=C1NC(c2ccccc2)=C(c2nc3ccccc3s2)C(c2ccc(F)cc2)N1 (centres undefined)	22µM*	0	5%	-16
O=C(NCc1ccco1)c1c(Cl)cccc1Cl	-3%	nt	nt	nt
CCCCn1c(=O)[nH]c(=O)c2c1nc(-c1ccc(-c3ccccc3Br)o1)n2CC	0%	-3	13µM*	-9
Oc1c(C=Nc2ccc(Cl)cn2)sc2ccccc12	-6%	29*	-2%	14*
COc1cc2c(C#N)c(N3CCCC3)nc(N)c2c(N)n1	-7%	1	7%	10
CSc1nnc(NC(=O)C23CC4CC(CC(C4)C2)C3)s1	10%	36*	-5%	23
O=C(COc1ccc(Cl)cc1Cl)Nc1ccc(Cl)cn1	nt	30*	12%[11.4 µM]	92*
C/C=C/c1ccc(OCCCCn2cncn2)c(OC)c1	45%	34*	0%	54*
CCc1ccc(CCC(=O)Nc2ccc(Br)cc2)o1	6%	3	4%	nt
SMILES	FMDV inh	CHX counter	Sm TGR block	Shiga inhibitor
OC[C@@H]1CN(Cc2ccc(-c3ccccc3)cc2)C[C@H](n2cnc3c(Nc4ccccc4)ncnc32)O1	32µM*	nt	nt	nt
CCN1C(=O)[C@H]2[C@@H](c3ccc(C)cc3)N3C(=O)N(c4ccccc4)C(=O)[C@@]3(CC)[C@H]2C1=O	38%	15*	-7%	28
Cc1ccc(-n2nc(CO)c(C(=O)NC(C)CCCc3ccccc3)n2)cc1 (centres undefined)	0%	nt	0%	nt
O=C(Nc1cccnc1)c1ccco1	nt	1	-1%	40
CCN1CCN(Cc2c(O)ccc3c2O/C(=C\C=C\c2ccccc2OC)C3=O)CC1	-14%	57*	?	97*
CCOC(=O)c1cc2cc3ccccc3cc2[nH]1	45%	54*	7%	150*
CC(C)(C)OC(=O)NCc1ccc(CNC(=O)c2nc[nH]c2C(=O)NCc2ccc(CNC(=O)OC(C)(C)C)cc2)cc1	13µM*	nt	nt	nt
O=C(/C=C/c1cccs1)Nc1cccnc1	23%	75*	4%	124*
CC(C)CC(=O)N1CCN(S(=O)(=O)c2ccc(Cl)cc2)CC1	-17%	0	12%	-9
Cc1cc(C)cc(NC2=CC(c3cccc(F)c3)N(c3cc(C)cc(C)c3)C2=O)c1 (centres undefined)	0%	nt	-18%	nt
COc1ccc(NC(=O)c2ccc(COc3ccccc3OC)o2)cc1OC	?	3	-1%	6
O=C(Nc1ccc(F)c(Cl)c1)c1ccc2c(=O)n3c(nc2c1)CCCCC3	-18%	52*	0%	54*
Cc1cccc(OCc2nc3ccccc3c(=O)n2N)c1	29%	47*	-1%	72

Bioassay records: PubChem BioAssay, National Center for Advancing Translational Sciences (NCATS)
